These results are taken from PubChem BioAssay (NCATS).

Structures are written as SMILES. Inconclusive results are not listed. A call without a number means that no potency is given here. The source made the active and inactive calls. The call rests on the fitted dose curve; in most records, active means well fitted curve in the direction sought with a large enough effect; inconclusive means small, poorly fitted or top-dose-only effect, or another doubt; inactive means no such curve, though single readings can be large; an effect the other way counts as inactive or inconclusive.

Chain of D(1A) dopamine receptor (Homo sapiens) (P21728 whole entry, looked up): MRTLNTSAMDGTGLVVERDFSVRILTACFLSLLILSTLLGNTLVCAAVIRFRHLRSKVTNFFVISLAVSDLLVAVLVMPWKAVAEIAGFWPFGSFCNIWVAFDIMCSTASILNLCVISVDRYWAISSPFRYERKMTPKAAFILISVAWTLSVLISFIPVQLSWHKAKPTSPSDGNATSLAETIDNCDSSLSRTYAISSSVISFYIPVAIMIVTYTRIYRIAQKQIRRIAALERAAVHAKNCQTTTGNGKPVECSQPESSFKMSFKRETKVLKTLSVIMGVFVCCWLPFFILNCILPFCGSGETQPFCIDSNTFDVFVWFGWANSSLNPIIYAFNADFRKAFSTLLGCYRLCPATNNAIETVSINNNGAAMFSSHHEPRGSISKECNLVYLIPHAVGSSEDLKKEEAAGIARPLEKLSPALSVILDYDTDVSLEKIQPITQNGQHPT
Chain of ATP-dependent 6-phosphofructokinase (Trypanosoma brucei brucei) (O15648 whole entry, looked up): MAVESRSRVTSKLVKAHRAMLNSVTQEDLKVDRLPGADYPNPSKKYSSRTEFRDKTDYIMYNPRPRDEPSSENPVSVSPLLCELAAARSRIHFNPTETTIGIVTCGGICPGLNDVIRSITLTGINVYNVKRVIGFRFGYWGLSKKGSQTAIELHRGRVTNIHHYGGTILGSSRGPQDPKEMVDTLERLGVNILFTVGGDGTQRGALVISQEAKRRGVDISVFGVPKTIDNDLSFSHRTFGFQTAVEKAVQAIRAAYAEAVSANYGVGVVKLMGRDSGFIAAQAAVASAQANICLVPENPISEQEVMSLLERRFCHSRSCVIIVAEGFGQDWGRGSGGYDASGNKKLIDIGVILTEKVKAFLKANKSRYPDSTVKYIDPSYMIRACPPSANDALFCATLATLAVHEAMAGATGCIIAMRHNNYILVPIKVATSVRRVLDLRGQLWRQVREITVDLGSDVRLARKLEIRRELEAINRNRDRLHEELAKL

In the first assay the target is D(1A) dopamine receptor (Homo sapiens) (UniProt P21728). The assay is described as follows: HTS Assay for Allosteric Agonists of the Human D1 Dopamine Receptor: Primary Screen for Potentiators (AID 488982). The following applies: HEK293 T-REx D1 inducible cells, calcium flux, kinetic fluorescence; series mostly up to 8.37 µM. The method in brief:
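Calcium flux in an inducible, force-coupled HEK293 Trex D1 line (overnight at 30 C): agonist mode is the 180 s kinetic read after compound; potentiator mode is the following 180 s read after dopamine at EC20.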
On the technique in general: Calcium assays in cells follow changes in intracellular calcium, usually with a dye or a luminescent sensor.
As to `CCOC(=O)Nc1ccc(NCc2ccc(F)cc2)nc1N`, the Potency entry was “inactive”.
Same read-out and setting: to `CC(COc1ccccc1)N(CCCl)Cc1ccccc1` (stereo unspecified) belongs “inactive”; to `Cc1cnc(C(=O)NCCc2ccc(S(=O)(=O)NC(=O)NC3CCCCC3)cc2)cn1`, “inactive”.
On to `CN1CCC(=C2c3ccccc3CC(=O)c3sccc32)CC1`, for which the Potency result is “inactive”.
Take `CN1CCC(=C2c3ccccc3C=Cc3ccccc32)CC1`: the Potency result is “inactive”.
The same measure, in the same setting: to `COc1ccccc1OCCNCC(O)COc1cccc2[nH]c3ccccc3c12` (stereo unspecified) belongs “inactive”.
The same measure, in the same setting: to `CN(C)C(=O)C(CCN1CCC(O)(c2ccc(Cl)cc2)CC1)(c1ccccc1)c1ccccc1` belongs “inactive”.
On the same count and under the same terms, with `Cc1ccccc1N1C(=O)c2cc(S(N)(=O)=O)c(Cl)cc2NC1C` (stereo unspecified) the entry was “inactive”; with `Fc1ccc([C@@H]2CCNC[C@H]2COc2ccc3c(c2)OCO3)cc1`, “inactive”.

A further assay shares this target. The assay is described as follows: HTS Assay for Allosteric Agonists of the Human D1 Dopamine Receptor: Primary Screen for Antagonists (AID 488983).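 Further: calcium flux response to an EC80 dopamine challenge measured with no-wash dye; nearly all actives have a fitted effect of over 65% in size.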 The following applies: D1 receptor cell assay, antagonist mode, qHTS titration; series mostly up to 41.8 µM. The method in brief:
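Screening of inducible HEK293 T-REx D1 cells: compound first, EC80 dopamine 180 s later, each phase read kinetically for calcium over 180 s.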
Background: In qHTS, concentration-response curves come from the screen itself.
Take `CC(CCc1ccc(O)cc1)NCCc1ccc(O)c(O)c1` (stereo unspecified): the Potency entry is “inactive”.
For `NCCCCCC(=O)O`, the Potency result was “inactive”.
With `CN1C(C(=O)Nc2ccccn2)=C(O)c2ccccc2S1(=O)=O`, the Potency result is “inactive”.
The same measure, in the same setting: to `CN(Cc1cnc2nc(N)nc(N)c2n1)c1ccc(C(=O)N[C@@H](CCC(=O)O)C(=O)O)cc1` belongs “inactive”; to `CC(C)C(=O)Nc1ccc([N+](=O)[O-])c(C(F)(F)F)c1`, “inactive”; to `C[C@H]1c2cccc(O)c2C(O)=C2C(=O)[C@]3(O)C(O)=C(C(N)=O)C(=O)[C@@H](N(C)C)[C@@H]3[C@@H](O)[C@@H]21`, “inactive”.
On the same count and under the same terms, with `Cc1ccccc1N1C(=O)c2cc(S(N)(=O)=O)c(Cl)cc2NC1C` (stereo unspecified) the entry was “inactive”.
The same measure, in the same setting: to `Fc1ccc([C@@H]2CCNC[C@H]2COc2ccc3c(c2)OCO3)cc1` belongs “inactive”.

The next assay addresses ATP-dependent 6-phosphofructokinase (Trypanosoma brucei brucei) (UniProt O15648). The assay is described as follows: qHTS Assay to Find Inhibitors of T. brucei phosphofructokinase: hit validation (AID 492961).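 Further: luminescence reports ADP formed as PFK phosphorylates fructose-6-phosphate with ATP.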 The following applies: T. brucei PFK, ADP-Glo luminescence; series mostly up to 51.4 µM. The method in brief:
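In this biochemical qHTS validation, titrated compounds were tested against 1.25 nM PFK with 0.1 mM ATP and 0.5 mM F6P. Percent activity came from controls lacking or containing enzyme.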
`CC1(CN2CCC(n3c(=O)[nH]c4ccccc43)CC2)OCc2ccccc2-n2cccc21` (stereo unspecified): the Potency entry is “inactive”.
Consider `CC[C@@]1(O)C(=O)OCc2c1cc1n(c2=O)Cc2cc3c(CN(C)C)c(O)ccc3nc2-1`, for which the Potency entry was “inactive”.
On the same count and under the same terms, with `CC(C)(C)C(=O)Oc1ccc(S(=O)(=O)Nc2ccccc2C(=O)NCC(=O)O)cc1` the entry was “inactive”; with `COc1cc2c(c(OC)c1OC)-c1ccc(OC)c(=O)cc1[C@@H](NC(C)=O)CC2`, “inactive”; with `O=c1c(O)c(-c2ccc(O)c(O)c2)oc2cc(O)cc(O)c12`, “inactive”.
Same read-out and setting: to `CCOC(=O)Nc1ccc(NCc2ccc(F)cc2)nc1N` belongs “inactive”; to `CS(=O)(=O)CCNCc1ccc(-c2ccc3ncnc(Nc4ccc(OCc5cccc(F)c5)c(Cl)c4)c3c2)o1`, “inactive”.
Same read-out and setting: with `NCCCCCC(=O)O` the entry was “inactive”; with `CN1C(C(=O)Nc2ccccn2)=C(O)c2ccccc2S1(=O)=O`, “inactive”.
Take `CC[N+](CC)(CC)CCOc1cccc(OCC[N+](CC)(CC)CC)c1OCC[N+](CC)(CC)CC`: the Potency result was “inactive”.
The same measure, in the same setting: with `CN(C)C(=N)N=C(N)N` the entry was “inactive”.
`COc1ccccc1OCCNCC(O)COc1cccc2[nH]c3ccccc3c12` (stereo unspecified): the Potency result is “inactive”.
Still for that read-out and setting: with `CN(Cc1cnc2nc(N)nc(N)c2n1)c1ccc(C(=O)N[C@@H](CCC(=O)O)C(=O)O)cc1` the entry was “inactive”.
Same read-out and setting: to `CC(=O)OCC(CCn1cnc2cnc(N)nc21)COC(C)=O` belongs “inactive”; to `CN(CCOc1ccc(NS(C)(=O)=O)cc1)CCc1ccc(NS(C)(=O)=O)cc1`, “inactive”; to `Cc1ccc(-c2cc(C(F)(F)F)nn2-c2ccc(S(N)(=O)=O)cc2)cc1`, “inactive”.

System in a further assay: not listed separately
The assay is described as follows: Validation screen for small molecules that induce genotoxicity in human embryonic kidney (HEK293T) cells expressing luciferase-tagged ELG1 (AID 493106). The following applies: luminescence; series mostly up to 46.1 µM. The method, boiled down: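 Reporter-gene quantitative HTS in HEK293T cells carrying luciferase-tagged ELG1, whose level climbs under genotoxic stress. Compound exposure lasts 16 hr at 37 °C before luciferase detection.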
Consider `CC(CCc1ccc(O)cc1)NCCc1ccc(O)c(O)c1` (stereo unspecified), for which the Potency result is “inactive”.
The same measure, in the same setting: with `O=c1c(O)c(-c2ccc(O)c(O)c2)oc2cc(O)cc(O)c12` the entry was “inactive”.
The same measure, in the same setting: with `CC(COc1ccccc1)N(CCCl)Cc1ccccc1` (stereo unspecified) the entry was “inactive”.
Same read-out and setting: with `O=C(CCCN1CCC(O)(c2ccc(Cl)cc2)CC1)c1ccc(F)cc1` the entry was “inactive”.
For the compound `Cc1cnc(C(=O)NCCc2ccc(S(=O)(=O)NC(=O)NC3CCCCC3)cc2)cn1`, the Potency result is “inactive”.
The same measure, in the same setting: with `CN1C(C(=O)Nc2ccccn2)=C(O)c2ccccc2S1(=O)=O` the entry was “inactive”; with `CC[N+](CC)(CC)CCOc1cccc(OCC[N+](CC)(CC)CC)c1OCC[N+](CC)(CC)CC`, “inactive”; with `CN1CCC(=C2c3ccccc3C=Cc3ccccc32)CC1`, “inactive”.
On the same count and under the same terms, to `Clc1ccc(C(c2ccccc2Cl)C(Cl)Cl)cc1` (stereo unspecified) belongs “inactive”; to `CN1CCN(C2=Nc3cc(Cl)ccc3Nc3ccccc32)CC1`, “inactive”.
For `Clc1ccc2c(c1)C(N1CCNCC1)=Nc1ccccc1O2`, the Potency result was “inactive”.
On the same count and under the same terms, with `C[C@H]1c2cccc(O)c2C(O)=C2C(=O)[C@]3(O)C(O)=C(C(N)=O)C(=O)[C@@H](N(C)C)[C@@H]3[C@@H](O)[C@@H]21` the entry was “inactive”.
`Cc1ccccc1N1C(=O)c2cc(S(N)(=O)=O)c(Cl)cc2NC1C` (stereo unspecified): the Potency result is “inactive”.
